According to PubChem BioAssay (NCATS):
Inconclusive results are not listed. Active and inactive are the calls of the source. Unless noted, the call rests on the fitted dose curve; in most records, active means well fitted curve in the direction sought with a large enough effect; inconclusive means small, poorly fitted or top-dose-only effect, or another doubt; inactive means no such curve, though single readings can be large; an effect the other way counts as inactive or inconclusive.

Tests used:
[1] = biological target: Glucocorticoid receptor (Homo sapiens) (UniProt P04150); assay: qHTS assay for small molecule agonists of glucocorticoid receptor signaling (AID 588532; active means well fitted curve in the direction sought with a large enough effect in the signal ratio, with a control signal flat; the % refers to the signal ratio;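 further: 100% = dexamethasone at 0.1 µM and 0% = DMSO only wells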); details: HeLa MMTV-bla, beta-lactamase ratio, agonist, 18 h; stronger effect = higher value; percent of dexamethasone control, DMSO zero
Method in brief: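 MMTV-bla HeLa beta-lactamase reporter cells in 1% charcoal/dextran FBS medium, compounds up to 92 uM for 18 h at 37 C, CCF4 readout; normalized to 0.1 uM dexamethasone (100%), EC50 and efficacy from Hill fits.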

[2] = biological target: Glucocorticoid receptor (Homo sapiens) (UniProt P04150); assay: qHTS assay for small molecule antagonists of glucocorticoid receptor signaling (AID 588533; active means well fitted inhibition curve with a large enough effect in the signal ratio, with a control signal flat, not every such curve was filed as active; the % refers to the signal ratio; further: on the % scale 0 is the no-effect control and ±100 the full control effect); details: HeLa MMTV-bla, GRE beta-lactamase ratio, antagonist mode, 18 h; series mostly up to 76.8 µM
Method in brief: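 Antagonist-mode qHTS: compound titrations added to GRE-bla HeLa cells, then dexamethasone 2 nM final; 18 h, 37 C. CCF4 FRET fluorescence normalized to dexamethasone and DMSO; IC50 from Hill fit.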

[3] = qHTS assay for small molecule antagonists of peroxisome proliferator-activated receptor delta signaling (AID 588535); details: HEK293T PPARd-UAS-bla, beta-lactamase FRET ratio, 18 h; 460 nm channel;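 further: cells co-treated with a PPAR-delta agonist as stimulator during compound exposure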
Method in brief: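 Fluorescence from CCF4-loaded GeneBLAzer PPAR-delta-UAS-bla HEK293T cells (2 hrs RT loading) quantified reporter inhibition after an 18 hr, 37 C compound exposure across a titration.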

[4] = biological target: Vitamin D3 receptor (Homo sapiens) (UniProt P11473); assay: qHTS assay for small molecule antagonists of vitamin D receptor signaling (AID 588541; calls by dose curve;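 further: receptor activated by calcitriol during compound treatment; on the % scale 0 is the no-effect control and ±100 the full control effect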); details: HEK293T VDR-UAS-bla, beta-lactamase ratio, antagonist mode; series mostly up to 76.7 µM
Method in brief: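 VDR-UAS-bla HEK293T cells in 2% charcoal-stripped FBS were stimulated with 1-alpha,25-dihydroxyvitamin D3 (3 nM final) plus compound for 16 h at 37 C. The beta-lactamase CCF4 readout was normalized to 50 nM agonist and DMSO, and Hill fits gave IC50.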

[5] = biological target: Vitamin D3 receptor (Homo sapiens) (UniProt P11473); assay: qHTS assay for small molecule agonists of vitamin D receptor signaling (AID 588543; calls by dose curve;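 further: 0% = DMSO basal and 100% = reference agonist control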); details: HEK293T VDR-UAS-bla, beta-lactamase ratio, 16 h; series mostly up to 76.8 µM
Method in brief: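 qHTS in agonist mode: compound titrations stimulate a VDR-driven β-lactamase reporter in HEK293T cells over 16 h at 37 °C. Response normalized to 50 nM 1α,25-dihydroxyvitamin D3 = 100%, DMSO = 0%; Hill fitting gives EC50 and maximal response.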

[6] = qHTS assay for small molecule agonists of retinoid X receptor alpha signaling (AID 588544; calls by dose curve;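 on activation: 0% = DMSO basal wells and 100% = reference agonist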); details: HEK293T RXRa-UAS-bla, beta-lactamase reporter, 18 h; 530 nm emission
[7] = biological target: Retinoic acid receptor RXR-alpha (Homo sapiens) (UniProt P19793); assay: as above; details: HEK293T RXRa-UAS-bla, beta-lactamase reporter, 18 h; series mostly up to 76.7 µM
[8] = biological target: Thyroid hormone receptor beta (Homo sapiens) (UniProt P10828); assay: qHTS assay for small molecule agonists of thyroid hormone receptor beta signaling (AID 588545; calls by dose curve); details: TR-UAS-bla GripTite HEK 293, beta-lactamase ratio, agonist mode, 18 h; series mostly up to 76.7 µM
Method in brief: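 Agonist activity was read as beta-lactamase CCF4 fluorescence (405 ex, 460/530 em), scaled between DMSO (0%) and 10 nM T3 (100%), then Hill-fitted for EC50 and efficacy. HEK 293 TR-UAS-bla cells in 2% charcoal/dextran FBS medium were exposed 18 h at 37 C.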

[9] = qHTS assay for small molecule antagonists of retinoid X receptor alpha signaling (AID 588546; active means well fitted inhibition curve with a large enough effect in the signal ratio, with a control signal flat, not every such curve was filed as active; the % refers to the signal ratio;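 further: cells stimulated with 9-cis-retinoic acid as agonist; on the % scale 0 is the no-effect control and ±100 the full control effect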); details: HEK293T RXRa-UAS-bla, beta-lactamase ratio, antagonist mode; measured here: W530 green channel, cytotoxicity proxy
Method in brief: (§1)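 Beta-lactamase reporter inhibition, read as CCF4 fluorescence ratio (ex 405, em 460/530 nm) after 2 h at RT. HEK293T UAS-bla cells, 2500/well, were stimulated with 9-cis-RA at 500 or 100 nM final alongside test compound for 18 h at 37 C.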

[10] = biological target: Retinoic acid receptor RXR-alpha (Homo sapiens) (UniProt P19793); assay: as above; details: HEK293T RXRa-UAS-bla, beta-lactamase ratio, antagonist mode
Method in brief: as §1

[11] = qHTS assay for small molecule activators of the p53 signaling pathway (AID 651743; active means well fitted activation curve with a large enough effect in the signal ratio, not every such curve was filed as active; the % refers to the signal ratio; further: % of control where 0% means no effect); details: HCT-116 p53RE-bla, beta-lactamase FRET ratio, 16 h; activation: stronger effect = higher value
Method in brief: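 Following 16 hours of compound exposure at 37 C, HCT-116 cells bearing the p53RE-bla reporter were loaded with LiveBLAzer B/G FRET substrate for 2 hours at room temperature and fluorescence intensity was recorded.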

[12] = qHTS assay for environmental chemicals that activate the Aryl hydrocarbon Receptor (AhR) signaling pathway (AID 651777); details: 1A2-DRE human hepatoma cells, luciferase, 24 h; activation: stronger effect = higher value; further: % of control where 0% means no effect; nearly all actives have a fitted effect of over 15% in size
Method in brief: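 Concentration–response screening used 1,200 1A2-DRE cells per well, 24 hr compound exposure (37 C, 5% CO2), and One-Glo luminescence as the AhR-driven CYP1A2 reporter signal.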

[13] = biological target: Peroxisome proliferator-activated receptor alpha (Homo sapiens) (UniProt Q07869); assay: qHTS assay for small molecule agonists of the peroxisome proliferator-activated receptor alpha (PPARalpha) signaling pathway (AID 651778); details: PathHunter PPARalpha complementation, chemiluminescence, 6 h; max response: stronger effect = higher value; further: % of control where 0% means no effect
Method in brief: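 Enzyme-fragment complementation assay in which ligand-bound PPARalpha translocates and forms an active enzyme that generates chemiluminescence. Cells were plated overnight, exposed to compound for 6 hr at 37 C, and then given detection reagent for 60 min at room temperature.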

[14] = qHTS assay for small molecule agonists of the antioxidant response element (ARE) signaling pathway measured by Nrf2-dependant transcriptional activity (AID 720636; active means well fitted curve in the direction sought with a large enough effect in the repeat runs; an effect the other way counts as inactive or inconclusive;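 further: HepG2 cells with an ARE-driven luciferase reporter; % of control where 0% means no effect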); details: ARE-luc HepG2, Nrf2 luciferase reporter, 16 h; series mostly up to 92.4 µM
Method in brief: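 Attachment 6 hr at 37 C, then compound versus DMSO vehicle for 16 hr in ARE-luc HepG2 cells (1% dialyzed FBS); luminescence recorded 30 min after ONE-Glo addition at room temperature.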

[15] = qHTS assay for small molecule agonists of the antioxidant response element (ARE) signaling pathway measured by Nrf2-dependant transcriptional activity - cell viability counter screen (AID 720653; active means well fitted curve in the direction sought with a large enough effect in the repeat runs; an effect the other way counts as inactive or inconclusive; further: on the % scale 0 is the no-effect control and ±100 the full control effect); details: ARE-bla HepG2 viability, CellTiter-Glo ATP luminescence, 16 h; max response: stronger effect = lower value
Method in brief: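 ARE-bla HepG2 cells treated with compounds for 16 h at 37C; this counter screen measures viability as intracellular ATP by CellTiter-Glo luminescence after 30 min at room temperature.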

[16] = qHTS assay for cell viability of HEK293 cells (AID 743288); details: ATP luminescence (CellTiter-Glo), 18 h; max response: stronger effect = lower value; further: on the % scale 0 is the no-effect control and ±100 the full control effect; nearly all actives have a fitted effect of over 50% in size
Method in brief: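 Quantitative high-throughput screen: compounds were pinned onto parental HEK293 cells (2,000 per well) after a minimum 5 h settling at 37 C, incubated 18 h at 37 C, and intracellular ATP measured by luciferase luminescence.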

[17] = qHTS assay for cell viability of the p53RE-bla HCT-116 cell line (AID 743292); details: p53RE-bla HCT-116 viability, ATP luminescence, 16 h; series mostly up to 95 µM; further: on the % scale 0 is the no-effect control and ±100 the full control effect; nearly all actives have a fitted effect of over 55% in size
Method in brief: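 Compound-exposed HCT-116 (p53RE-bla) cells, 4,000 per well, were kept 16 h at 37 C following a 5 h preincubation. Cell number was estimated from total ATP by CellTiter-Glo luminescence read after 30 min at room temperature.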

[18] = biological target: Nuclear receptor subfamily 1 group I member 2 (Rattus norvegicus) (UniProt Q9R1A7); assay: qHTS assay for small molecule activators of the rat pregnane X receptor (rPXR) signaling pathway (AID 651751; call rule not given here; further: 0% is about no effect); details: rPXR reporter cells, luciferase (One-Glo), 24 h
[19] = qHTS assay for small molecule activators of the human pregnane X receptor (PXR) signaling pathway (AID 720659; call rule not given here; further: 0% is about no effect); details: DPX-2 HepG2 CYP3A4-luciferase, 24 h; series mostly up to 92.3 µM
[20] = qHTS assay for small molecule agonists of the antioxidant response element (ARE) signaling pathway (AID 651741; active means well fitted activation curve with a large enough effect in the signal ratio; the % refers to the signal ratio; further: potency means the concentration at half of the fitted maximal effect; on activation: % of control where 0% means no effect); details: HepG2 ARE-bla reporter, beta-lactamase FRET ratio, 16 h; series mostly up to 96 µM
Method in brief: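 Stably integrated ARE-beta-lactamase reporter HepG2 cells; 16 h compound incubation, 37 C; LiveBLAzer FRET substrate 2 h at room temperature; fluorescence intensity.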

Sequence of Thyroid hormone receptor beta (Homo sapiens) (P10828 whole entry, looked up): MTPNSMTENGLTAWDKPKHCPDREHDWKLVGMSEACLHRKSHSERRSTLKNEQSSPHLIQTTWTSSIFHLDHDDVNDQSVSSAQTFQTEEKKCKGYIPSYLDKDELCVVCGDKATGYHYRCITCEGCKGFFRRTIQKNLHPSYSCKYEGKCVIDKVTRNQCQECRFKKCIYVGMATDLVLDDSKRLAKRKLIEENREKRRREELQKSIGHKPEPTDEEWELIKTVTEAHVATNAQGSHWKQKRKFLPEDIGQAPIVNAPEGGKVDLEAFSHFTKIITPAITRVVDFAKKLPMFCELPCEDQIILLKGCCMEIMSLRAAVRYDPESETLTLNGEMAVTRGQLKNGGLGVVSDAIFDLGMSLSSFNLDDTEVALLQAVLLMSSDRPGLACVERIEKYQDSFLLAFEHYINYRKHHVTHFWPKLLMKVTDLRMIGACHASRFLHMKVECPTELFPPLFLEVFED
Sequence of Glucocorticoid receptor (Homo sapiens) (P04150 whole entry, looked up): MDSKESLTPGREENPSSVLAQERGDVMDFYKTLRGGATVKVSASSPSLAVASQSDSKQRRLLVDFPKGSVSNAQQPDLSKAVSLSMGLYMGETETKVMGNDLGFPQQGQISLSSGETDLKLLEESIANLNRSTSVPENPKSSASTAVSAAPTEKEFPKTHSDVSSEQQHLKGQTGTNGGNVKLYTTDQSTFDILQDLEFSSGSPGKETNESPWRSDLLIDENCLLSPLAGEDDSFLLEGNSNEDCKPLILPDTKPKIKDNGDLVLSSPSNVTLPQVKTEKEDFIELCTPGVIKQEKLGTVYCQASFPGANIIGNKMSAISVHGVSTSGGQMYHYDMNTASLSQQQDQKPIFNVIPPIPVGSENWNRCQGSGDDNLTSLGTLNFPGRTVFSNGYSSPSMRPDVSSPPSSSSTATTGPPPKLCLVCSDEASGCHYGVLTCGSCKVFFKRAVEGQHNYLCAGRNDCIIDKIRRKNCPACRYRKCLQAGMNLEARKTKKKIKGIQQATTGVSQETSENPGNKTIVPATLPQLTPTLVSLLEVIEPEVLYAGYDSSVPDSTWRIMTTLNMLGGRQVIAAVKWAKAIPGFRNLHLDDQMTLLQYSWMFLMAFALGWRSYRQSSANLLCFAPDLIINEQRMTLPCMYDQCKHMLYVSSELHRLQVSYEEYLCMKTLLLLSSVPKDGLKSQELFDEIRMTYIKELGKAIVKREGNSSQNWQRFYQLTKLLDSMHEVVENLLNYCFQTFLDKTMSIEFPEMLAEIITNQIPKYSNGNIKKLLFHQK
Sequence of Vitamin D3 receptor (Homo sapiens) (P11473 whole entry, looked up): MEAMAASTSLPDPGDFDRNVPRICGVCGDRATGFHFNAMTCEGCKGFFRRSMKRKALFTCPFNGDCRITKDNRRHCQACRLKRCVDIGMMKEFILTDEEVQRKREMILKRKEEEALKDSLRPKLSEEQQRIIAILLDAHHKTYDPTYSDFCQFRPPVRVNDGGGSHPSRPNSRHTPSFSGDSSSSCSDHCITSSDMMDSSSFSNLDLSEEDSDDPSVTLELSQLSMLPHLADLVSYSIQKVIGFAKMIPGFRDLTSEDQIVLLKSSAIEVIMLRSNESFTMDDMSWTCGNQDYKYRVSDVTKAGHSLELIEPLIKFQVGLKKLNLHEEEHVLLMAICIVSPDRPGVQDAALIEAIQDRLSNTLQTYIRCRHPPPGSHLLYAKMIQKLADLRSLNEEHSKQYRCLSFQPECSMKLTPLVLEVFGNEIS
Sequence of Retinoic acid receptor RXR-alpha (Homo sapiens) (P19793 whole entry, looked up): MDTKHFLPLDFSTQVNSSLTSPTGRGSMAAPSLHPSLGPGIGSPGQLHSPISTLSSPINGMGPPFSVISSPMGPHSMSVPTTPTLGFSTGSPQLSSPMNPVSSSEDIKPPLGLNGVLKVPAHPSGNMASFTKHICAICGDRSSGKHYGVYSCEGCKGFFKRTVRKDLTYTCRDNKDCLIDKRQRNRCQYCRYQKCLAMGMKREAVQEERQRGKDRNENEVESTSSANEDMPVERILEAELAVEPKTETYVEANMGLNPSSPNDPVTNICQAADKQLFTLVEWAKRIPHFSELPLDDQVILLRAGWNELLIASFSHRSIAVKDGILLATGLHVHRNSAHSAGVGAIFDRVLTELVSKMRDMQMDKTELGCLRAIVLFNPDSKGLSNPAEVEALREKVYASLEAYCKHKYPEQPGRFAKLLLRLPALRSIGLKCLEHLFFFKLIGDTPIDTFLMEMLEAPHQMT
Sequence of Nuclear receptor subfamily 1 group I member 2 (Rattus norvegicus) (Q9R1A7 whole entry, looked up): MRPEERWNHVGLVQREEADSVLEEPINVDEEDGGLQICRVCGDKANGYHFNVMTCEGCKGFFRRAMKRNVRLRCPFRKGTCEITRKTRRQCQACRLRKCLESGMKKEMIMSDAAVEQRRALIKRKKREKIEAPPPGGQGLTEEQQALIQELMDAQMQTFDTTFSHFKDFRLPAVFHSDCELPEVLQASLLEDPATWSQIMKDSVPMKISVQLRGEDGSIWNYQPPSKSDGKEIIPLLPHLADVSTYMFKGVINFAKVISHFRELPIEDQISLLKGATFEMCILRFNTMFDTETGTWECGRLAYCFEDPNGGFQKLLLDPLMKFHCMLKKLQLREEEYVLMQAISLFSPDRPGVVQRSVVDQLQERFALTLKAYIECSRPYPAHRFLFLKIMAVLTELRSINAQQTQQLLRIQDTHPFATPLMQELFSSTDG
Sequence of Peroxisome proliferator-activated receptor alpha (Homo sapiens) (Q07869 whole entry, looked up, the tested form may be a part): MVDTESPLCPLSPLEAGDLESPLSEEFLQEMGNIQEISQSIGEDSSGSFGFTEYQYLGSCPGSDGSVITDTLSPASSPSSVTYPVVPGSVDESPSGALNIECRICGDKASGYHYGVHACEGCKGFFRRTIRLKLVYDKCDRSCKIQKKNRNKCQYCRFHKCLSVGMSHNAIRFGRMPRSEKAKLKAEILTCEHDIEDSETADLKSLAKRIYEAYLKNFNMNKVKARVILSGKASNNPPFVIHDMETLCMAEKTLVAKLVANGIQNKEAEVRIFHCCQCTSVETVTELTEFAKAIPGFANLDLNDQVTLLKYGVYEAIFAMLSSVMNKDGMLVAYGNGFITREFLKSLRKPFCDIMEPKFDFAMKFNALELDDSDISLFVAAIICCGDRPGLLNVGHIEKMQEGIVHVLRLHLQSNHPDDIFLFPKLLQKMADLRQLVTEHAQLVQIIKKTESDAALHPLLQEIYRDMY

Row | SMILES | activation [1] | Potency [2] | max response [3] [%] | Potency [4] | outcome [5] | max response [6] [%] | Potency [7] | Potency [8] | max response [9] [%] | max response [10] | activation [11] | activation [12] | max response [13] | Potency [14] | max response [15] | max response [16] | Potency [17] | max response [18] | outcome [19] | Potency [20]
1 | O=C(c1ccccc1)c1ccc(O)c(O)c1O | -16.3% (inactive) | inactive | 45.6 | inactive | inactive | 27 | inactive | inactive | -6.52 | -13.1% (inactive) | -1.01% (inactive) | 3.3% (inactive) | -4.07% (inactive) | inactive | -9.24% (inactive) | -12.1% (inactive) | inactive | -0.206% (inactive) | inactive | 
2 | CC(COc1ccc(C(C)(C)C)cc1)OS(=O)OCCCl (stereo unspecified) |  |  | 82.6 |  | inactive |  |  |  |  |  | 8.46% (inactive) | 12.5% (inactive) | -2.96% (inactive) |  | -25.1% (inactive) |  | inactive | -11.7% (inactive) |  | 27.3 µM (active)
3 | CCCCCCCCCCCCCCC | -6.59% (inactive) | inactive | -0.185 | inactive | inactive |  |  | inactive | -8.06 | -6.6% (inactive) |  |  | -1.61% (inactive) | inactive | 10.3% (inactive) | -6.32% (inactive) | inactive | -4.43% (inactive) | inactive | 
4 | C=CCCCCCCCCCC | -14.2% (inactive) | inactive | -16.2 |  |  | -13.8 | inactive | inactive | -3.33 | 2.09% (inactive) |  |  | -0.224% (inactive) | inactive | -1.98% (inactive) | -2.08% (inactive) | inactive | -5.04% (inactive) | inactive | inactive
5 | COC(=O)c1ccc(I)cc1S(=O)(=O)NC(=O)Nc1nc(C)nc(OC)n1 | 7.01% (inactive) | inactive |  | inactive | inactive | -6.12 | inactive | inactive | -4.15 | -12.1% (inactive) | -2.48% (inactive) |  | -0.424% (inactive) |  | -4.44% (inactive) | -13.7% (inactive) | inactive | 3.28% (inactive) | inactive | inactive
